What all share (experiment): DAPPL (digital affinity profiling via proximity ligation, sequencing); 10 mM Tris-HCl pH 7.5, 50 mM NaCl, 1 mM DTT, 4% glycerol, room temperature, 30 min; GST-TFs on glutathione beads, 16-mer random dsDNA library, 0.1% formaldehyde crosslink after washing; high values mean tight binding
What all share (conditions): protein: recombinant; tags: N-terminal GST; dsDNA, one strand shown

For test [1], the target named is T1, ELK1 (Homo sapiens, UniProt P19419 1-428).
T1 sequence: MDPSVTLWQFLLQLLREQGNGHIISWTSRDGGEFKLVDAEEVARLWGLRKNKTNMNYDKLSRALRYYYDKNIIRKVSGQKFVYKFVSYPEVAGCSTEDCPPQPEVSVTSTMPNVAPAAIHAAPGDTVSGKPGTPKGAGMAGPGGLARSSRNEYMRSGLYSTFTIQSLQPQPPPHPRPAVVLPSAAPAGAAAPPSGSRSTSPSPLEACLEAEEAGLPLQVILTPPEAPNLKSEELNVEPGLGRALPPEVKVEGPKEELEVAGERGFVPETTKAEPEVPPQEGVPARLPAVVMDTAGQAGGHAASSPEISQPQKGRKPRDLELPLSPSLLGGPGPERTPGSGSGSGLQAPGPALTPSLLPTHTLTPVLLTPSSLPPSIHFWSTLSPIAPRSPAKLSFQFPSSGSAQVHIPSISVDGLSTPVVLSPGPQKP
The essentials: (§1)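 Beads coated with glutathione captured GST-fused human transcription factors that had been expressed in yeast, and the factors were then given DNA barcodes and pooled with a tag-only sample. The pools were incubated with 200 nmole of a random double-stranded 16-mer DNA library in Tris/NaCl/DTT/glycerol buffer for 30 min at room temperature, washed, crosslinked with 0.1% formaldehyde and proximity-ligated with BsaI/T4 ligase at 37 °C for 1 h. PCR amplification and Illumina NextSeq500 sequencing came last. Binding signal is each hexamer's read frequency for a factor divided by its frequency for the tag-only sample.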

In test [2] the target is T2, GABPA (Homo sapiens, UniProt Q06546 1-454).
T2 sequence: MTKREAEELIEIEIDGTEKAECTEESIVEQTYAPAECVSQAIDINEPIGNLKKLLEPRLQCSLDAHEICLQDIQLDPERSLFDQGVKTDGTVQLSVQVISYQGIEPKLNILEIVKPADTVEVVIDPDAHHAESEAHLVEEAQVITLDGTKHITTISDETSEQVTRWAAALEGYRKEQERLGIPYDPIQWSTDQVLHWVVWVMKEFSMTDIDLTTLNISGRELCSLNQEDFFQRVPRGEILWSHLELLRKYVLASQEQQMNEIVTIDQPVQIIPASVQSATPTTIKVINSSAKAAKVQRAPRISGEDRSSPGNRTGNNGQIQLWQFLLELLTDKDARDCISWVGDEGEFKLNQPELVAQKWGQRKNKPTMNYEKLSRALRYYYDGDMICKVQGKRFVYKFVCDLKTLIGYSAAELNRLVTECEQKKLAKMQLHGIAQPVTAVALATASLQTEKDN
The essentials:
as §1

Test [3] has as its target ELF1 (Homo sapiens, UniProt P32519 1-619). The essentials: as §1
The target in test [4] is SPI1 (Homo sapiens, UniProt P17947 1-270). The essentials: as §1
Test [5] has as its target SPIB (Homo sapiens, UniProt Q01892 1-262). The essentials:
as §1

The target of test [6] is T3, FEV (Homo sapiens, UniProt Q99581 1-238).
T3 sequence: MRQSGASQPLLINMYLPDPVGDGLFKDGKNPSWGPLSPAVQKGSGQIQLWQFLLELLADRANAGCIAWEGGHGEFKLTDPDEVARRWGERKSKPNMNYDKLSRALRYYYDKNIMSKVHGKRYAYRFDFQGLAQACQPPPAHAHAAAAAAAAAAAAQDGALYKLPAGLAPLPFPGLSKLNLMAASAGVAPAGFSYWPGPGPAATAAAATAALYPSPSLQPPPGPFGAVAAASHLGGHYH
The essentials:
as §1

Test [7] concerns the target ETV5 (Homo sapiens, UniProt P41161 1-510). The essentials:
as §1

For test [8], the target named is ELF4 (Homo sapiens, UniProt Q99607 1-663). The essentials: as §1
Test [9] has as its target T4, ELK4 (Homo sapiens, UniProt P28324-2 1-405).
T4 sequence: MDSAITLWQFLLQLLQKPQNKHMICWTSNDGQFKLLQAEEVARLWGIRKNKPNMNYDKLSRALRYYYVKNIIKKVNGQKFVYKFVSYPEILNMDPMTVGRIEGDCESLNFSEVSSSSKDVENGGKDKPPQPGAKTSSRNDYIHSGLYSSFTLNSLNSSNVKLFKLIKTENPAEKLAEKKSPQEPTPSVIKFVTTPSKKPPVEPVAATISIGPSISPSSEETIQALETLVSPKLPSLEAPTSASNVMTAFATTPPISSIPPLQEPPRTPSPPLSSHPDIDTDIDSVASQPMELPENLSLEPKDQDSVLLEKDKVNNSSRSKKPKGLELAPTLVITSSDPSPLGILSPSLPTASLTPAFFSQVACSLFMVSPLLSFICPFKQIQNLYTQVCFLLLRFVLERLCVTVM
The essentials:
as §1

Test [10] addresses T5, ETV2 (Homo sapiens, UniProt O00321 1-342).
T5 sequence: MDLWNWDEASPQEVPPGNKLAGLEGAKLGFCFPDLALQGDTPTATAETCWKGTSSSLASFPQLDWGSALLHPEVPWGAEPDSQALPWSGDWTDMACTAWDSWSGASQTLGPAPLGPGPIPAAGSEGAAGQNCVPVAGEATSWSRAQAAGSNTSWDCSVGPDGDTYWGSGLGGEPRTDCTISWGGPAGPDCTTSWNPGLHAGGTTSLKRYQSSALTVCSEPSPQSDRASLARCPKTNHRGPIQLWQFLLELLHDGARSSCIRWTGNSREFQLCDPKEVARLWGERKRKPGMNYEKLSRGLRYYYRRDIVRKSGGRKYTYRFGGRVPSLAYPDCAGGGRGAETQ
The essentials:
as §1

Test [11] deals with ETV1 (Homo sapiens, UniProt P50549 1-477). The essentials: as §1
The target of test [12] is T6, ERF (Homo sapiens, UniProt P50548 1-548).
T6 sequence: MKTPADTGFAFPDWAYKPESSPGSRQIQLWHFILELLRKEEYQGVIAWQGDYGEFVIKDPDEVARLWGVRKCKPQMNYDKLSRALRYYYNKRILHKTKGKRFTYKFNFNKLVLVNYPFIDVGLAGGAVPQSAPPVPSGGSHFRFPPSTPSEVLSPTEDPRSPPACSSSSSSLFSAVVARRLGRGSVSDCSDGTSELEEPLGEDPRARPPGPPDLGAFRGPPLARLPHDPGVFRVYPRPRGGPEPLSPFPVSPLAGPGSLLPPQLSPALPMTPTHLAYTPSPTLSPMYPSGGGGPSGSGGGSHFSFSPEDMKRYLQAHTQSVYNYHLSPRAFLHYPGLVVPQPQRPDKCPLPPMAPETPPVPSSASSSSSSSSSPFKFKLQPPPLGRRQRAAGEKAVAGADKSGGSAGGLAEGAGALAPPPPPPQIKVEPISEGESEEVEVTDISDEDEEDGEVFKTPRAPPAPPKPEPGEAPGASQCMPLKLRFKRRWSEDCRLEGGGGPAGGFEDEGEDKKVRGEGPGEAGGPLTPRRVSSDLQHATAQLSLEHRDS
The essentials:
as §1

Test [13] addresses T7, ETV3L (Homo sapiens, UniProt Q6ZN32 1-361).
T7 sequence: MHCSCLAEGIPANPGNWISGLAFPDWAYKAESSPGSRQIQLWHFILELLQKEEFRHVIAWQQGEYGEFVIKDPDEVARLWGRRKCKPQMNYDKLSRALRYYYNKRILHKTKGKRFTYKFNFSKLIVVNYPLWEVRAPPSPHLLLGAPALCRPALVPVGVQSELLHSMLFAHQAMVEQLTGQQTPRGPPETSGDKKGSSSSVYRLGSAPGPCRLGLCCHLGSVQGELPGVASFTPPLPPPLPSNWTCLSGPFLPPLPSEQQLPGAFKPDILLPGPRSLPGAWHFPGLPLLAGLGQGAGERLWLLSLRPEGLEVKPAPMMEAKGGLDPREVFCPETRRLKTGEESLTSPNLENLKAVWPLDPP
The essentials: as §1

The target in test [14] is T8, ETS2 (Homo sapiens, UniProt P15036 1-469).
T8 sequence: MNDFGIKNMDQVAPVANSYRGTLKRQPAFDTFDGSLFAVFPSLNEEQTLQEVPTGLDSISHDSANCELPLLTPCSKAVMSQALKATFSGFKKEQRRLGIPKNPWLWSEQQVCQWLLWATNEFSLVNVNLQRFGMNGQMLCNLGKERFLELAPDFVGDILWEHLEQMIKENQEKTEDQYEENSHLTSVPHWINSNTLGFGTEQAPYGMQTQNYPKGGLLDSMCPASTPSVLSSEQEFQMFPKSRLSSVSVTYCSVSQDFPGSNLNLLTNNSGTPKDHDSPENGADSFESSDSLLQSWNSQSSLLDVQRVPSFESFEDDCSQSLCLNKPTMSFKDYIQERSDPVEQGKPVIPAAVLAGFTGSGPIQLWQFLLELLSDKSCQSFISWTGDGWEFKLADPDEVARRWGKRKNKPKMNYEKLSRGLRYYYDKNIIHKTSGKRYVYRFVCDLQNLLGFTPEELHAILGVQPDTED
The essentials: as §1

The target of test [15] is T9, EHF (Homo sapiens, UniProt Q9NZC4 1-300).
T9 sequence: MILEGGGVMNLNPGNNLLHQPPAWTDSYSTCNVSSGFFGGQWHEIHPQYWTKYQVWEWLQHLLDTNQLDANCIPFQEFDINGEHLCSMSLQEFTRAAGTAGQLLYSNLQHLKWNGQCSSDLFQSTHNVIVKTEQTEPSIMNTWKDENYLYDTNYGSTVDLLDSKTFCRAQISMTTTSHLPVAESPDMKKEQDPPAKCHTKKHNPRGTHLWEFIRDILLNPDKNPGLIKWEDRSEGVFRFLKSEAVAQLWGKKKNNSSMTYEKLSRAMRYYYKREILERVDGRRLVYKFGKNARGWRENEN
The essentials:
as §1

For test [16], the target named is T10, SPDEF (Homo sapiens, UniProt O95238 1-335).
T10 sequence: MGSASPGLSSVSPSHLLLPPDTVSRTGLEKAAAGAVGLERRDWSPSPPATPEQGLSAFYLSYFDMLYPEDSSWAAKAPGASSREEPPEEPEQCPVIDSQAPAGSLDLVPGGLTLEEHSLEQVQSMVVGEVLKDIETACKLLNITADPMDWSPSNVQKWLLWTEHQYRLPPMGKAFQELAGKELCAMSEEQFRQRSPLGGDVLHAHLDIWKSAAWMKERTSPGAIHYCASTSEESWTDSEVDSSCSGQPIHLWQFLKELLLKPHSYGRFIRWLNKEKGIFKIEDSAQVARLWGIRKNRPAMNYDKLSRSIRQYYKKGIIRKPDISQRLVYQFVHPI
The essentials:
as §1

Test [17] deals with T11, ETV3 (Homo sapiens, UniProt P41162-2 1-143).
T11 sequence: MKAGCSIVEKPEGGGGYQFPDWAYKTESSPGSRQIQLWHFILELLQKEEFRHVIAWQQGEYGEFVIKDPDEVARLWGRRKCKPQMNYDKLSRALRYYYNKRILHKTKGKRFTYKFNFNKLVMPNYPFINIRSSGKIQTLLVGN
The essentials:
as §1

In test [18] the target is ETV6 (Homo sapiens, UniProt P41212 1-452). The essentials: as §1
Sequence of ETV6 (P41212 whole entry): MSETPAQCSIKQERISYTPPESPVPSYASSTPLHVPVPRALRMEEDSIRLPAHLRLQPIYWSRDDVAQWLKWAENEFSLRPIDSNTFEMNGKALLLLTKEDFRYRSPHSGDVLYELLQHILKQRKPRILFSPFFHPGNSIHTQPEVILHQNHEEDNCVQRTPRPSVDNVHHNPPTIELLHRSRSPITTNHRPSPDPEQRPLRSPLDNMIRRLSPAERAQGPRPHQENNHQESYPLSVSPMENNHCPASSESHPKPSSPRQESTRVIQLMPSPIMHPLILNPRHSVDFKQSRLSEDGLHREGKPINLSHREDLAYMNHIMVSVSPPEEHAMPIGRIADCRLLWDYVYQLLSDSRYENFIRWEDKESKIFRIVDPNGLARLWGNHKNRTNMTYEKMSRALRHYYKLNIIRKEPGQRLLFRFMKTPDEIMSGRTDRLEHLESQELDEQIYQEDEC

Sequence of ELF4 (Q99607 whole entry): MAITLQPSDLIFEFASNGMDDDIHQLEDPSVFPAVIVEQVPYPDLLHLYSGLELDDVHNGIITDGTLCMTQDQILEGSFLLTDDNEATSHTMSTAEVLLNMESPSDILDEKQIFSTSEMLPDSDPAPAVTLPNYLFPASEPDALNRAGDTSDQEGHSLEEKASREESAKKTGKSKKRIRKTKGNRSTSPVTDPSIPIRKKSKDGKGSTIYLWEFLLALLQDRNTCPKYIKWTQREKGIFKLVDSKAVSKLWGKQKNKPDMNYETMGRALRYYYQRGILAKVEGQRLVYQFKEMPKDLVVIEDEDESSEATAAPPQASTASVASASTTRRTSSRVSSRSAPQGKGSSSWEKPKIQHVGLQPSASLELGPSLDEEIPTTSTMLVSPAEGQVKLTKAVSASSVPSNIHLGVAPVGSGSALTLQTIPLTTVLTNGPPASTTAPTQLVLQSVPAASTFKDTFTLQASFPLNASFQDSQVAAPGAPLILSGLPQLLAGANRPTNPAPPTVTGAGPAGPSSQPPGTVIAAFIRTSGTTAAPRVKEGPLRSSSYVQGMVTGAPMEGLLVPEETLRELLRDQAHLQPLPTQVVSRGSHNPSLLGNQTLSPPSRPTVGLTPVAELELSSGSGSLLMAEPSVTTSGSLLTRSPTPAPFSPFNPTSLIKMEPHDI
Sequence of ELF1 (P32519 whole entry): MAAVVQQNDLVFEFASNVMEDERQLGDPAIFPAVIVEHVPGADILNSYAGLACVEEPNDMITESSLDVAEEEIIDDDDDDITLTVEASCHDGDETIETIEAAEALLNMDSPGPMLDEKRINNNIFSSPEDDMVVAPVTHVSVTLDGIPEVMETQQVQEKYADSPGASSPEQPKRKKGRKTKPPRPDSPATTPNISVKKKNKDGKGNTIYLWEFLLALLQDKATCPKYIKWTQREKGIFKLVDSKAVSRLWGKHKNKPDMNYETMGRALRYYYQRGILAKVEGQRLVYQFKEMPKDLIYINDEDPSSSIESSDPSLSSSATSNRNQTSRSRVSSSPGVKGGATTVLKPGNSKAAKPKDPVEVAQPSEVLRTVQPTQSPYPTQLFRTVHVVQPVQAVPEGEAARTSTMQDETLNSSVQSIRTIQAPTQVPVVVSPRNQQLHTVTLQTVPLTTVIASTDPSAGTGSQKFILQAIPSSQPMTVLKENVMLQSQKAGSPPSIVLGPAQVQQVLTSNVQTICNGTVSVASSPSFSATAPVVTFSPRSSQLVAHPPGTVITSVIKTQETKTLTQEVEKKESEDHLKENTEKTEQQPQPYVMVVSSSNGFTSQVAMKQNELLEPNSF
Sequence of ETV5 (P41161 whole entry): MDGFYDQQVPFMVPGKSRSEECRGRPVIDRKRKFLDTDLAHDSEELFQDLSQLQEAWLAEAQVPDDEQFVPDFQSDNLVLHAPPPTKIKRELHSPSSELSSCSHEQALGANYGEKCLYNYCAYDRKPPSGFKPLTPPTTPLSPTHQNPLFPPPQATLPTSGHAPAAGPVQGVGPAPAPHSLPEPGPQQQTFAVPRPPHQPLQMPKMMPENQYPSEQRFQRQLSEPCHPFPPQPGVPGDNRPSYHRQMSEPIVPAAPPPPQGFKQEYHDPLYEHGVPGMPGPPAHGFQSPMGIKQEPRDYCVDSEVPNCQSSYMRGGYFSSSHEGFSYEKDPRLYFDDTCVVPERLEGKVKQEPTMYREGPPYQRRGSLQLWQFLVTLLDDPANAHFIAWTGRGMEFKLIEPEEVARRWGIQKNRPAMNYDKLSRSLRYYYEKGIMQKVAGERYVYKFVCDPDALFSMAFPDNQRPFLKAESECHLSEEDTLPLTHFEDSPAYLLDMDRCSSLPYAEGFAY
Sequence of SPIB (Q01892 whole entry): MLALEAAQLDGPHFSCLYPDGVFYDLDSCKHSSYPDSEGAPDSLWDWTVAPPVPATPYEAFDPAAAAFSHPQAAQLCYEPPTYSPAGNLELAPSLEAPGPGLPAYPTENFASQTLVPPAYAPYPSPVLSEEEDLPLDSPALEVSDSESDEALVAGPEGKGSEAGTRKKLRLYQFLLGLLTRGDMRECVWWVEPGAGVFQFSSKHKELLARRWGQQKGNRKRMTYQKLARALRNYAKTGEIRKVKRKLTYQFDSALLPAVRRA
Sequence of ETV1 (P50549 whole entry): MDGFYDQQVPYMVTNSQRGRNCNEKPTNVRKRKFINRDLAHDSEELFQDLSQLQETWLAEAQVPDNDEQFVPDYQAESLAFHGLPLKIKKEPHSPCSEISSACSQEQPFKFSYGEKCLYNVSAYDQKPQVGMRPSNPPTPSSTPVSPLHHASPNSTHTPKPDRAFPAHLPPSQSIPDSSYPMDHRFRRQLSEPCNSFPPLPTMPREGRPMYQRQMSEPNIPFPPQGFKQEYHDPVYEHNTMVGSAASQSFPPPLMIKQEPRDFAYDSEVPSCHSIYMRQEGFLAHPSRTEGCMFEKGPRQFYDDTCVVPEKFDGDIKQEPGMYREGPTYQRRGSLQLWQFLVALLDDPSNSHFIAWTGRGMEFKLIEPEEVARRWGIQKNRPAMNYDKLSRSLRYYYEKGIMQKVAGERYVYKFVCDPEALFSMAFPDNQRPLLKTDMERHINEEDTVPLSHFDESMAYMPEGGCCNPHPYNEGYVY

Consider GCCTGA, for which the binding signal was 1.13 fold enrichment (6-mer frequency, TF over GST control) in test [1]; 1.11 fold enrichment (6-mer frequency, TF over GST control) in test [2]; 1.04 fold enrichment (6-mer frequency, TF over GST control) in test [3]; 1.05 fold enrichment (6-mer frequency, TF over GST control) in test [4]; 1.09 fold enrichment (6-mer frequency, TF over GST control) in [5]; 1.1 fold enrichment (6-mer frequency, TF over GST control) in test [6]. In addition, the binding signal is 1.09 fold enrichment (6-mer frequency, TF over GST control) in test [7]; 1.06 fold enrichment (6-mer frequency, TF over GST control) in [8]; 1.07 fold enrichment (6-mer frequency, TF over GST control) in test [9]; 1.03 fold enrichment (6-mer frequency, TF over GST control) in test [10]; 1.05 fold enrichment (6-mer frequency, TF over GST control) in test [11]; 1.07 fold enrichment (6-mer frequency, TF over GST control) in test [12]. Further, the binding signal is 1.12 fold enrichment (6-mer frequency, TF over GST control) in [13] and 1.02 fold enrichment (6-mer frequency, TF over GST control) in [14].

As to ACCAAA, the binding signal in [1] was 1.05 fold enrichment (6-mer frequency, TF over GST control); in test [2], 1.01 fold enrichment (6-mer frequency, TF over GST control); in test [3] it was 1.04 fold enrichment (6-mer frequency, TF over GST control); in test [15], 1.07 fold enrichment (6-mer frequency, TF over GST control); in test [4], 1.06 fold enrichment (6-mer frequency, TF over GST control); in test [5], 1.03 fold enrichment (6-mer frequency, TF over GST control). In addition, the binding signal in [6] was 1.07 fold enrichment (6-mer frequency, TF over GST control); in [7], 1.03 fold enrichment (6-mer frequency, TF over GST control); in [8] it was 1.1 fold enrichment (6-mer frequency, TF over GST control); in test [9] it was 1.02 fold enrichment (6-mer frequency, TF over GST control); in [10], 1.14 fold enrichment (6-mer frequency, TF over GST control); in test [12], 1.03 fold enrichment (6-mer frequency, TF over GST control). The binding signal in test [16] is 1.04 fold enrichment (6-mer frequency, TF over GST control); in test [17] it was 1.02 fold enrichment (6-mer frequency, TF over GST control); in test [18], 1.03 fold enrichment (6-mer frequency, TF over GST control).

Source of the values: publication PMC7862700, “An all-to-all approach to the identification of sequence-specific readers for epigenetic DNA modifications on cytosine”.
